Experimental data taken from PubChem BioAssay.

Tested on: Sam68 (KHDRBS1)
Experiment: compounds binding KHDRBS1 protein – biochemical, small-molecule microarray, 635 nm fluorescence, primary screen (AID 1125);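 note: score merges 667 nm channel intensity with signal to noise over triplicate slides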
Conditions: higher = more signal

Row | Compound | composite z-score
1 | CC=CC1=C(CO)[C@H](O)[C@H]2O[C@H]2[C@H]1O | 0.278
2 | CC(=O)OC[C@H]1O[C@@H](ON=C[C@@H](C)[C@H](OCc2ccccc2)C(C)C)[C@H](OC(C)=O)[C@@H](OC(C)=O)[C@@H]1OC(C)=O | 0.96
3 | CC(C)[C@@H](OCc1ccccc1)[C@H](C)C=NOC[C@@H](C)[C@H](OCc1ccccc1)C(C)C | -0.24
4 | [N-]=[N+]=NCc1ccccc1[C@@H]1OC(c2ccc(OCCCO)cc2)=N[C@]1(Cc1ccccc1)C(=O)N1CCOCC1 | 1.32
5 | CCCC=C(CCC)[C@@H](NC(=O)c1ccc(-c2ccccc2)cc1)c1ccc(C(=O)OC)cc1 | 1.26

Tested on: Chordin-like protein 2 (CHRDL2)
Experiment: compounds binding chordin-like 2 – biochemical, small-molecule microarray, 635 nm fluorescence, primary screen (AID 1126);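 note: printed compound slides probed with Chrdl2 protein at 4 µg/mL for 1 h at 4 C; score merges 667 nm emission intensity with signal to noise over three replicate slides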
Conditions: fluorescence 635 nm, higher = more signal

Row | Compound | composite z-score
6 | CCCNC(=O)OC[C@H]1O[C@H](CCON=CC[C@@H]2C=C[C@H](OC(C)=O)[C@@H](COC(C)=O)O2)C=C[C@@H]1Oc1ccc(OC)cc1 | 0.593
7 | O[C@@H](Cc1ccccc1)[C@H]1C2C=CCCC(c3ccccc3)=C2CN1Cc1cccc(Cl)c1 (some centres not stated) | 0.441
8 | CCCC[C@@H]1C[C@H]1[C@@H](NS(=O)(=O)c1cccc2cccnc12)c1ccc(-c2ccccc2)cc1 | -1
9 | O=C1C2=CC[C@H]3C(=O)N(Cc4ccc5c(c4)OCO5)C(=O)[C@H]3[C@H]2[C@H](O)[C@@H]2O[C@H]12 | 0.529
10 | CCOC(=O)[C@H](CC(C)C)NC(=O)CCC1CC(OC(=O)NCCc2ccc(F)cc2)CC2(CCCC(COC(=O)NCc3ccccc3)O2)O1 (some centres not stated) | 0.623
11 | CCCNC(=O)[C@@H]1c2ccccc2C(=O)N(Cc2ccccc2Cl)[C@H]1c1ccc(CO)cc1 | 0.36
12 | CO[C@@H]1COC(=O)CC=C[C@@H](C)COC(=O)[C@H](COCc2ccccc2)NC(=O)CC=C[C@H]1C | 1.48
